# 14-3-3g Raf = 14-3-3 gamma protein interaction modulation | inhibition, % at 40 µM | actives 0.19% (n = 160,000) | FP, 14-3-3gamma / TMR-pS259-Raf peptide binding | P61981; in the data active = inhibition above about 30%
# Target sequence (P61981 whole entry, looked up): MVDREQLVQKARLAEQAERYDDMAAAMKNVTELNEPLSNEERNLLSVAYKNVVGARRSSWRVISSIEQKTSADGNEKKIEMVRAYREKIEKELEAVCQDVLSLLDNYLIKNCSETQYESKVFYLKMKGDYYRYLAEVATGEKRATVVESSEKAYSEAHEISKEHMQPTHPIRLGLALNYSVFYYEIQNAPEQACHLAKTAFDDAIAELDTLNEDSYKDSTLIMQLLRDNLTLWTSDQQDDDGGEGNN
# A number is an active result; i = inactive; + = active, no number. Only a selection was taken, and hits are over-represented in it overall.
SMILES,14-3-3g Raf
O=C(O)CCCC(=O)N1CC=C(c2ccccc2)CC1,i
O=C1c2ccc(N3Cc4ccccc4C3)cc2C(=O)N1c1ccccc1,i
CC1=NN(c2ccccc2)C2CCCCCCCCCCC12 (centres undefined),i
COC(=O)Cn1nc2c3c(cccc31)C(=O)c1ccccc1-2,i
O=C1c2cccc3c(NCCCO)ccc(c23)C(=O)N1CCCO,+
N#Cc1c(N=Cc2ccc([N+](=O)[O-])cc2)sc2c1CCC2,135
O=C(OCCN1CCCCC1)c1ccccc1F,i
Cc1ccccc1NC(=O)c1cc2ccccc2c(C=Nc2ccc([N+](=O)[O-])cc2O)c1O,i
Nc1nc(CSCCOC(=O)c2cccc(Cl)c2)nc(Nc2ccccc2)n1,i
Cc1ccc(C2=NN(CC(=O)NC3CCCCC3)C(=O)CC2)cc1,i
CCn1cc(SCC(=O)Nc2ccc(C)cc2C)c2ccccc21,i
COc1ccc(C=Cc2nc3ccccc3c(=O)n2-c2ccc(OC)c(Cl)c2)cc1O,i
O=C(Nc1cccc2c1C(=O)c1ccccc1C2=O)c1ccc(Oc2ccccc2)cc1,i
O=C(NCCC1=CCCCC1)C1CCCN(S(=O)(=O)c2ccc(Br)s2)C1 (centres undefined),i
COc1cc(C(=S)N2CCCCC2)ccc1OC(=O)c1ccc(Br)cc1,i
CCN(C(=O)CCN1C(=S)NC(C)(C)CC1C)c1ccc(C)c(C)c1 (centres undefined),51
COC(=O)c1ccc(C2Oc3ccc(C)cc3C3=C2C(c2ccccc2)n2ncnc2N3)cc1 (centres undefined),i
Cc1ccc(-n2c(=O)[nH]cc(C(=O)Nc3ccc4c(c3)OCCO4)c2=O)cc1,i
O=C(c1cnccn1)N1CCN(c2ccccc2F)CC1,i
Cc1cc(NS(=O)(=O)c2ccc(NC(=O)CCC(=O)O)cc2)no1,37
O=C(NCc1cccnc1)c1cc2nc(-c3ccco3)cc(C(F)(F)Cl)n2n1,i
COc1ccc(-n2ccnc2SCC(=O)Nc2ccc(C)cc2C)cc1,i
CCOc1cccc(NC(=O)C2CC(=O)N(C)C(=Nc3ccc(C)c(Cl)c3)S2)c1 (centres undefined),i
O=C(CN1CCN(Cc2ccccc2Cl)C1=O)NCc1ccccn1,71
COc1ccc(C=Nc2ccc3nc(-c4ccccc4)[nH]c3c2)cc1OC,i
SMILES,14-3-3g Raf
COC(=O)C1=C(C)Nc2nc(SCc3ccccc3F)[nH]c(=O)c2C1c1ccccc1 (centres undefined),i
N#Cc1c(N=Cc2ccc([N+](=O)[O-])s2)sc2c1CCCC2,63
O=C1NC(c2ccc(-c3cccc([N+](=O)[O-])c3)o2)C(C(=O)c2ccccc2)C(O)(C(F)(F)F)N1 (centres undefined),i
COCCCNC(=O)Cn1c(=O)n(-c2ccc(Cl)cc2)c(=O)c2c3c(sc21)CCCC3,i
CCCCCNS(=O)(=O)c1cccs1,i
CC(C)(C)c1ccc(OC(=O)c2ccc(Br)o2)cc1,i
CCOc1ccccc1C(=O)Oc1c(Sc2ccccc2[N+](=O)[O-])c(C)nn1C(C)(C)C,i
NS(=O)(=O)c1ccc(NC(=O)Nc2cccc(Cl)c2)cc1,i
O=C1C(Nc2ccccc2)=CC(c2ccc(Cl)cc2)N1c1ccccc1 (centres undefined),i
COCCOC(=O)C1=C(C)NC(=O)NC1c1c(OC)ncnc1OC (centres undefined),i
O=C(c1c[nH]c2ccc(S(=O)(=O)N3CCCCC3c3cccnc3)cc2c1=O)N1CCCC1 (centres undefined),i
Cc1ccc(-c2c(C(=O)Nc3ccc(N(C)C)cc3)oc(=O)c3ccccc23)cc1,39
CCSc1nnc2c(n1)OC(c1cc(O)ccc1Br)Nc1ccccc1-2 (centres undefined),i
Cc1ccc(Cc2c(C)nc3c(C(=O)NCCc4ccccc4)cnn3c2C)cc1,i
CCOc1ccc(-c2nc3cc(N=Cc4cc([N+](=O)[O-])ccc4O)ccc3o2)cc1,i
O=C(Nc1cccc(C(F)(F)F)c1)c1ccc2c(=O)n(Cc3ccccc3)c(=S)[nH]c2c1,i
O=C(C1CCC1)N1CCc2cc(S(=O)(=O)NCCN3CCCC3)ccc21,i
C=CCC1C=CCC(CC=C)N1CCO (centres undefined),106
Oc1ccc(Cl)cc1C=Nc1ccc2nc(-c3ccccc3)[nH]c2c1,30
Cc1cc(C)c(NC(=O)CSc2nnnn2-c2ccc(Cl)cc2)c(C)c1,i
O=C(NCc1ccc(F)cc1)C(Sc1ccccc1)c1ccccc1 (centres undefined),i
O=C1c2ccccc2C(=O)c2c1ccc(C(=O)N1CCCC1)c2NCCO,i
COc1cccc(CNC(=O)c2ccc(CNS(=O)(=O)c3ccc(C)cc3)cc2)c1,34
O=C(NC(=O)N1CCN(c2ccccc2F)CC1)c1ccccc1,i
O=C(Nc1cc(C(=O)Nc2ccc(S(=O)(=O)O)cc2S(=O)(=O)O)cc(C(=O)Nc2ccc(S(=O)(=O)O)cc2S(=O)(=O)O)c1)Nc1cc(C(=O)Nc2ccc(S(=O)(=O)O)cc2S(=O)(=O)O)cc(C(=O)Nc2ccc(S(=O)(=O)O)cc2S(=O)(=O)O)c1,32
CCC(C)NS(=O)(=O)c1ccc2c(c1)CCC(=O)N2 (centres undefined),i
O=C(NC1CCCCC1)C(c1ccc(Cl)cc1)N1CCN(c2ccccc2)CC1 (centres undefined),i
COC(=O)C1=C(C(=O)OC)C(c2cc([N+](=O)[O-])ccc2OCc2ccccc2Cl)c2sc(=O)[nH]c2S1 (centres undefined),i
CN1CCc2c(sc(/N=C/c3cccs3)c2C(N)=O)C1,i
COC(=O)c1ccc2c(c1)SC1=C(CCCC1=O)N2,33

# Source: PubChem (Emory University Molecular Libraries Screening Center)
